Test [1] can be described thus: NCI Yeast Anticancer Drug Screen. Data for the rad50 strain (AID 155).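 Also: 0% = growth of vehicle-only cultures of the same strain.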 Conditions: S. cerevisiae rad50 strain growth inhibition, hits give high values; at 50.0 µM unless noted. The method in brief: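 Inhibition values express reduced yeast growth in compound-treated cultures relative to vehicle-treated controls.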
A short description of test [2]: NCI Yeast Anticancer Drug Screen. Data for the mec2-1 strain (AID 157). Conditions: S. cerevisiae mec2-1 strain, hits give high values; at 50.0 µM unless noted. The method in brief: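 Strain: mec2-1 (DNA repair/cell cycle alteration). Compound exposure, then growth measured; inhibition expressed relative to vehicle.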
Test [3] can be described thus: NCI Yeast Anticancer Drug Screen. Data for the sgs1 mgt1 strain (AID 161).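 Also: 0% = growth of cultures given vehicle only.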 Conditions: S. cerevisiae sgs1 mgt1 strain, hits give high values; at 50.0 µM unless noted. In short, it runs like this: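 Mutant yeast exposed to compound; growth scored against vehicle-only wells.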
Test [4] can be described thus: NCI Yeast Anticancer Drug Screen. Data for the cln2 rad14 strain (AID 165).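 Also: 0% = growth equal to vehicle treated cultures.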 Conditions: S. cerevisiae cln2 rad14 strain, hits give high values; at 50.0 µM unless noted. The method in brief: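 Compounds are applied to the cln2 rad14 yeast strain, and growth is then compared with that of vehicle-treated cultures to give inhibition.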
A short description of test [5]: NCI Yeast Anticancer Drug Screen. Data for the bub3 strain (AID 167). Conditions: S. cerevisiae bub3 mutant strain, hits give high values; at 50.0 µM unless noted. In short, it runs like this:
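Steps: expose the mutant yeast strain to compound; grow alongside vehicle-treated cultures; measure growth; express inhibition against the vehicle cultures.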

Test [6] can be described thus: NCI Yeast Anticancer Drug Screen. Data for the mlh1 rad18 strain (AID 175). Conditions: S. cerevisiae mlh1 rad18 strain growth inhibition, hits give high values; at 50.0 µM unless noted. In short, it runs like this:
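Read-out is yeast growth inhibition, calculated against vehicle-only controls. The compound was applied to a strain engineered with DNA damage repair alterations.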

Values joined by “and” are separate entries in the source; they are usually repeats but may differ in a detail not shown here. Identical values can stand only once. The panel holds about 79,000 compounds, 15% with a hit somewhere; the sample as a whole holds those more often. Values without a mark were called inactive. Active and inactive are the calls of the source. Rule as the data show it: active = growth inhibition above about 70%; inactive = the rest.

As to `CC(=O)Oc1ccc(CCC(=O)O)cc1`, the growth inhibition in test [1] is 18.8%; in test [2], 12.6%; in test [3], 6.9%; in test [4], 57.9%; in test [5], 11.4%; in test [6], 20.9%.

Consider `CCc1ccc2c(-c3ccccc3)c3c(-c4ccccc4)c4ccccc4c(-c4ccccc4)c3c(-c3ccccc3)c2c1`, for which the growth inhibition in test [1] is 16.6%; in test [2] it was 7.3%; in test [3], -5.8%; in test [4] it was -28.4%; in test [5], -8.15%; in test [6], 23.4%.

As for `COc1ccccc1NC(=O)c1ccccc1`, the growth inhibition is 23.2% in test [1]; 11.3% in test [2]; 4.95% in test [3]; -9.25% in test [4]; 2.75% in test [5]; 16.1% in test [6].

Regarding `CC(=O)OCC1OC(OC(C)=O)C(OC(C)=O)C(OC(C)=O)C1OC(C)=O` (stereo not given), the growth inhibition in test [1] was -0.8% and 33.3%; in test [2] it was 0.25% and 9.6%; in test [3], -17.5% and 21.1%; in test [4], -30.9% and 11.5%; in test [5], -14.4% and 5.45%; in test [6], -26.1% and 8.9%.

`CCOC(=O)c1cnc2c(cnn2CC)c1NCC(C)C`: the growth inhibition was -3.15% in test [1]; 21.8% in test [2]; 18.6% in test [3]; 3.15% in test [4]; 85.9% (active) in test [5]; 3.35% in test [6].

For `C1CCN(CCC2CCNCC2)CC1`, the growth inhibition in test [1] is -5.4%; in test [2], -18.3%; in test [3] it was -12.1%; in test [4], 1.8%; in test [5], 7.65%; in test [6] it was -1.6%.

`O=P(O)(O)c1ccc(-c2ccc(I)cc2)cc1`: the growth inhibition in test [1] was 11.7%; in test [2], -15.5%; in test [3] it was 7.45%; in test [4], 22.2%; in test [5], -8.8%; in test [6], 13.2%.

On to `C/C(CC1(O)C(=O)Nc2ccccc21)=N\O` (stereo not given), for which the growth inhibition in test [1] was -1.95% and -34.7%; in test [2] it was -8.5% and -46.1%; in test [3] it was -30.6%; in test [4], 8.6%; in test [5], -16.2%; in test [6], 6.55% and -10%.

Regarding `CCCC1SCC(=O)N1c1nncs1` (stereo not given), the growth inhibition in test [1] was 6.5%; in test [2], 3.5%; in test [3], -23.2%; in test [4], -29.1%; in test [5], -8%; in test [6], -30.6%.

Take `CCCCC/C(=N\c1nc[nH]c1C(N)=O)OCC`: the growth inhibition was -29.9% in test [1]; -12.9% in test [2]; -37.9% in test [3]; -7.1% in test [4]; -27.8% in test [5]; -25.6% in test [6].

In the case of `CC(C)=CC(=O)CC1(C)CCC(c2ccoc2)O1` (stereo not given), the growth inhibition in test [1] was -18.8%; in test [2] it was -32.9%; in test [3], -11.6%; in test [4] it was 14%; in test [5] it was 6.35%; in test [6], -16%.

Take `C=CCOCC(O)CNCC(O)COCC=C` (stereo not given): the growth inhibition in test [1] was -36.9%; in test [2], -33.7%; in test [3], -24.9%; in test [4] it was 14.3%; in test [5] it was -31.2%; in test [6], 5.2%.

On to `COc1cc(Cc2nccc3cc(OC)c(OC)cc23)c(C(C)=O)cc1OC`, for which the growth inhibition in test [1] was 21.9%; in test [2], -22.9%; in test [3] it was 19.1%; in test [4], 14.1%; in test [5], 22%; in test [6] it was 22.4%.

Consider `CC(C)(C)OC(=O)NCC(=O)OC/C=C/c1ccccc1`, for which the growth inhibition was -2.7% in test [1]; 1.3% in test [2]; 6.65% in test [3]; -8.15% in test [4]; -3.6% in test [5]; 6.1% in test [6].

Turning to `Nc1nc(Cl)cc(NCCO)n1`, the growth inhibition in test [1] is -1.15% and -5.05%; in test [2], -36.6% and 7%; in test [3], -39.5% and 20.7%; in test [4], -7.85% and -0.25%; in test [5], -21.1% and 4.8%; in test [6], 1.8% and 43.4%.

Turning to `O=C1C2C3ON(c4ccccc43)C2C(=O)N1c1ccccc1` (stereo not given), the growth inhibition in test [1] is -0.65%; in test [2], 21%; in test [3], 15.4%; in test [4], 2.4%; in test [5], 3.6%; in test [6], -3.55%.

Turning to `Cc1cc(C)c(S(=O)(=O)Oc2ccccc2)c(C)c1`, the growth inhibition in test [1] is -14.9%; in test [2], -7.15%; in test [3], -8.5%; in test [4], 1.7%; in test [5] it was 11.8%; in test [6], -36.7%.

Turning to `C=C1CC2CC[C@@]34C[C@@H]5O[C@@H]6C(O[C@H]7CC[C@H](CC(=O)OC8[C@@H](C)C9OC%10C[C@]%11(C[C@@H]%12O[C@@]%13(C[C@@H](C)[C@@H]%12O%11)C[C@H](C)[C@@H]%11OC%12CC(C(O)CO)OC%12C[C@@H]%11O%13)OC%10CC9O[C@H]8C[C@H]8O[C@@H](CC[C@@H]1O2)C[C@@H](C)C8=C)O[C@@H]7[C@@H]6O3)C5O4` (stereo not given in full), the growth inhibition is 79.8% (active) in test [1]; 74.6% (active) in test [2]; 76.5% (active) in test [3]; 69.8% in test [4]; 83.2% (active) in test [5]; 78.5% (active) in test [6].

`Nc1nc(CCc2ccc(NC(=O)CBr)cc2)c(CCCCc2ccccc2)c(=O)[nH]1`: the growth inhibition in test [1] was 16.4%; in test [2] it was 1.85%; in test [3] it was 25.8%; in test [4], 24.2%; in test [5], 3.75%; in test [6], 16.2%.

As for `O=C(Nc1cc(Cl)c(Cl)cc1Cl)C(=O)C(C(=O)c1ccccc1)C1OC(=O)c2ccccc21` (stereo not given), the growth inhibition was -18.6% in test [1]; -34.8% in test [2]; -25.1% in test [3]; -0.5% in test [4]; -10.2% in test [5]; -10.3% in test [6].

Values taken from PubChem BioAssay (NCI).
